CHO-K1 Ca PAM = counter-screen for M1 PAMs: effect in parental CHO-K1 cells. ATP EC20, Fluo-8 calcium fluorescence; 0% at ATP EC20, 100% at ATP max. activation, % at 3 µM. actives 0.02% (n = 360,000);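 active = activation above the run cutoff, the mean activation of all test compounds plus 3 SD, cut at about 40% in these data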;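 also: peak over basal fluorescence ratio in a 140 s read after ATP addition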
CHO-K1 Ca antag = nonselective inhibitor or artifact in parental CHO-K1 cells; AID 602250; inhibition, % at 3 µM; actives 0.6% (n = 360,000); ATP-induced calcium, Fluo-8 fluorescence;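 active = inhibition above a per-plate cutoff, the plate's mean sample inhibition plus 3 SD, cut at about 24% in these data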;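 also: 0% = DMSO plus EC80 ATP and 100% = DMSO alone without ATP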
M1 PAM = positive allosteric modulators of human M1 muscarinic receptor. CHO-K1 hM1, Fluo-8 calcium fluorescence, ACh EC20; 0% = ACh EC20, 100% = maximal ACh. activation, % at 3 µM. actives 0.088% (n = 360,000). AID 588819; in the data active = activation above about 19%, passing the limit was not always enough
Target sequence (P11229 whole entry, looked up): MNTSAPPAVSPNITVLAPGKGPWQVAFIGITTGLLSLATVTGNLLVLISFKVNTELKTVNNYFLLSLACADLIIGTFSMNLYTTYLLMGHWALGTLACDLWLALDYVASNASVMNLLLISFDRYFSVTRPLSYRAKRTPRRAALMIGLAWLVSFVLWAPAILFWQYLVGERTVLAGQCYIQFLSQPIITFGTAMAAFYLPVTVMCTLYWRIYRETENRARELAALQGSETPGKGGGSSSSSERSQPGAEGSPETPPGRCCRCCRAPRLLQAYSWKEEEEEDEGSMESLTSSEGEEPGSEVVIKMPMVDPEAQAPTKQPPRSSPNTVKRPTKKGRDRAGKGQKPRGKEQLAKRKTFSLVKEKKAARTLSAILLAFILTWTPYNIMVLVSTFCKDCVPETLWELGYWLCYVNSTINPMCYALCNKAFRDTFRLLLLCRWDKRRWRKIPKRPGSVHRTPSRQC
CHO-K1 Ca ag = M1 agonist counterscreen hit in parental CHO-K1 cells | Fluo-8 calcium fluorescence; scaled to maximal ATP response, vehicle zero | activation, % at 3 µM | actives 0.48% (n = 360,000); in the data active = activation above about 15%;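 also: untransfected CHO-K1 host cells lacking M1 receptor as counterscreen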
M1 antag = antagonists of human M1 muscarinic receptor; P11229; CHO-K1 hM1, Fluo-8 calcium fluorescence, ACh EC80 antagonist; inhibition, % at 3 µM; actives 1.3% (n = 360,000); AID 588852;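 active = percent inhibition above its own plate's cutoff, namely the mean of that plate's compound wells plus 3 SD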;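 also: peak over basal fluorescence ratio during 140 s after agonist addition; 0% = ACh EC80 plus DMSO and 100% = DMSO alone without agonist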
M1 ag = human M1 muscarinic receptor agonism. activation, % at 3 µM. CHO-K1 hM1, Fluo-8 calcium fluorescence, agonist mode; 0% DMSO, 100% acetylcholine EC100. actives 0.33% (n = 360,000). P11229;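 active = activation above the run's mean compound activation plus 3 SD, cut at about 16% in these data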;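 also: peak over basal fluorescence ratio within a 140 s kinetic read after compound addition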
* marks the source's active call; other numbers are inactive results; / = not tested or not shown. Only some compounds are listed: those with a hit (about 2.3% of all), similar ones and a draw of the others.

SMILES	CHO-K1 Ca PAM	CHO-K1 Ca antag	M1 PAM	CHO-K1 Ca ag	M1 antag	M1 ag
O=C(CCN1CCC2CCC(C2)C1)c1ccccc1 (stereo not drawn)	-17	1	4	0	-17	-4
COc1ccc(C)cc1NC(=O)CSc1nnc2ccc(-c3ccncc3)nn12	8	-7	-16	1	28*	-7
CCC(=O)c1ccc(OCc2ccc(C(=O)c3ccccc3)cc2)cc1	-9	11	-19	12	51*	-3
CC1(C(=O)NS(=O)(=O)c2cccc(OC(F)F)c2)CCN1C(=O)C1CCCCC1 (stereo not drawn)	13	-7	7	0	-1	1
C(=N\N1CCN(C(c2ccccc2)c2ccccc2)CC1)/c1ccc2c(c1)OCO2	8	24*	-15	-1	17	-8
C/C=C/COC(=O)C1=C(C)NC(=O)NC1c1ccc2c(c1)OCO2 (stereo not drawn)	-6	25*	1	1	4	-4
COC(=O)CSc1nc(-c2cccs2)ccc1C#N	19	-7	-18	2	47*	-8
O=C(NCc1cc(Cl)cc(Cl)c1)c1ccc2sc([C@H]3C[C@H](O)[C@@H](CO)O3)nc2c1	10	-10	-1	2	2	-1
COc1ccc(COC(=O)C2=C(C)NC(=O)NC2c2ccc(OC)c(OC)c2)cc1 (stereo not drawn)	-3	24*	18	0	-10	4
Cc1ccc(F)c(S(=O)(=O)NC(=O)C2(C)CCN2C(=O)Cc2ccccc2)c1 (stereo not drawn)	30	3	8	0	-12	-2
CCOC(=O)N1CCC(NC(=O)c2cc(S(=O)(=O)N3CCCC3)cn2C)CC1	-8	26*	2	0	2	-1
Cc1c(C(=O)N2CCN(c3ccccn3)CC2)oc2c1C(=O)CC(C)(C)C2	1	-10	-10	7	10	0
O=C(c1ccc(OC2CCN(Cc3ccc(F)cc3)CC2)cc1)N1CCCC1	6	-9	-5	2	1	-6
CC1CCC(CN2CCN=C2Nc2ccccc2)CC1 (stereo not drawn)	-13	3	-17	0	34*	-11
CCOC(=O)C1=CCN(S(=O)(=O)c2ccc(C)cc2)C1c1cccc(F)c1 (stereo not drawn)	7	17	-6	1	14	-8
Cc1ccccc1S(=O)(=O)Cc1ccc(C(=O)N2CCN(c3cccc(C)c3C)CC2)o1	4	26*	-6	7	25	3
Cc1ccc(C)c(C(O)c2ncc(-c3ccc(Cl)cc3)[nH]2)c1 (stereo not drawn)	14	-1	12	5	-16	5
Cc1cc(=O)n2nc(N3CCCC(C(=O)N4CCc5ccccc54)C3)sc2n1 (stereo not drawn)	-5	5	-23	-1	97*	-6
CC1=NNC(=O)C1C(c1cccc(O)c1)C(C#N)C#N (stereo not drawn)	-23	29*	-9	1	22	-3
CCOc1cc(N2CCOCC2)c(OCC)cc1NC(=O)COC(=O)c1cc(C)oc1C	-6	25*	2	0	-5	-2
O=C1c2cc(S(=O)(=O)N(CCO)CCO)ccc2-c2ccc(S(=O)(=O)N(CCO)CCO)cc21	18	3	9	16*	-14	0
O=C(NCc1ccncc1)[C@@H]1CCCN1C(=O)[C@@H]1CCCN1C(=O)c1cccc2ccccc12	-6	-9	/	0	/	/
COc1ccc(CCNC(=O)CCC(=O)NC2CCCC(C)C2C)cc1OC (stereo not drawn)	6	29*	6	-1	-11	-3
CCCCCOc1ccc(/C(C)=N/NC2=NCCN2)cc1	5	-6	7	0	-12	-4
COC(=O)[C@]12CCCCC=C1N(Cc1cccc3ccccc13)C(=O)[C@H](CC(=O)NCC1CCCCC1)C2	3	-11	/	5	/	/
Cc1cn([C@H]2C[C@H](O)[C@@H](CNC(=O)[C@H](N)Cc3cn(COCc4ccccc4)cn3)O2)c(=O)[nH]c1=O	8	2	-1	0	-2	-4
CN1/C(=C\C(=O)CSc2ncn[nH]2)C(C)(C)c2ccccc21	-11	26*	-9	4	20	-1

Screening results (PubChem)
